Assay results as given in PubChem BioAssay (NCATS).
Results filed as inconclusive are left out. Entries that show only a call come without a potency. The source made the active and inactive calls. Calls follow the shape of the dose curve; as a rule, active = well fitted cell-killing curve with a large enough effect; inconclusive = small, poorly fitted or top-dose-only effect, or effect the other way; inactive = no such curve, though single readings can be large or run the other way.
Potency is read from the fitted curve at half-maximal effect.

Assay: Quantitative High-Throughput drug screen in 47 multiple myeloma cell lines against the NCATS MIPE library collection: KMS27_JCRB cell viability assay (AID 1918970); also: nearly all actives have a fitted effect of over 30% in size
Details: KMS27 myeloma cells, CellTiter-Glo ATP viability, 48 h; series mostly up to 45.8 µM
In short: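 KMS27_JCRB myeloma cells, 500 per well, exposed 48 h at 37 C, 5% CO2 to MIPE 4.0 compounds. Viability from ATP by CellTiter-Glo luminescence, normalized to DMSO (100%) and medium-only (0%) wells.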
For `CCN(CC)CCn1c(=O)c(Cc2ccc(OC)cc2)nc2ccccc21`, the Potency was 10.5 µM (active). For `CCOC(=O)c1ccc(C#Cc2ccc3c(c2)C(C)(C)CCS3)nc1`, the Potency was “inactive”. With `CNC1CCCN(c2c(F)cc3c(=O)c(C(=O)O)cn(C4CC4)c3c2OC)C1` (stereo unspecified) the Potency was 0.0209 µM (active). In the case of `Cc1nnc(NS(=O)(=O)c2ccc(N)cc2)s1`, the Potency is reported as 1.05 µM (active). In the case of `CNS(=O)(=O)Cc1ccc2[nH]cc(CCN(C)C)c2c1`, the Potency is reported as “inactive”. For `NC(=O)c1cccnc1`, the Potency was 0.003 µM (active). In the case of `CS(=O)(=O)c1ccc([C@@H](O)[C@@H](CO)NC(=O)C(Cl)Cl)cc1`, the Potency is reported as “inactive”. For `CNC(=O)c1cc(Oc2ccc(NC(=O)Nc3ccc(Cl)c(C(F)(F)F)c3)cc2)ccn1`, the Potency was 3.32 µM (active). In the case of `Nc1ccc(S(=O)(=O)Nc2ccccn2)cc1`, the Potency is reported as “inactive”. For `CC(C)(C#N)c1cc(Cn2cncn2)cc(C(C)(C)C#N)c1`, the Potency was “inactive”. With `NS(=O)(=O)c1cc2c(cc1Cl)NC(C(Cl)Cl)NS2(=O)=O` (stereo unspecified) the Potency was “inactive”. For `CCCOc1ccc(C(=O)OCCN(CC)CC)cc1N`, the Potency was “inactive”. For `CC[C@H](NC(C)C)[C@H](O)c1ccc(O)c2[nH]c(=O)ccc12`, the Potency was “inactive”. With `CN1CCN(c2c(F)cc3c(=O)c(C(=O)O)cn4c3c2OCN4C)CC1` the Potency was “inactive”. In the case of `Cc1ncc([N+](=O)[O-])n1CCO`, the Potency is reported as “inactive”. For `CC(C)C1CCC(C(=O)N[C@H](Cc2ccccc2)C(=O)O)CC1` (stereo partly specified), the Potency was “inactive”. In the case of `COc1cc(NS(=O)(=O)c2ccc(N)cc2)nc(OC)n1`, the Potency is reported as “inactive”. With `Cc1noc(NS(=O)(=O)c2ccc(N)cc2)c1C` the Potency was “inactive”. For `CC(=O)CC(c1ccccc1)c1c(O)c2ccccc2oc1=O` (stereo unspecified), the Potency was “inactive”. With `O=c1oc2c(O)c(O)cc3c(=O)oc4c(O)c(O)cc1c4c23` the Potency was “inactive”. For `COc1ccc(-c2ccc3cc(C(=O)O)ccc3c2)cc1C12CC3CC(CC(C3)C1)C2`, the Potency was “inactive”. For `NC(=O)N1c2ccccc2CC(=O)c2ccccc21`, the Potency was “inactive”.

Assay: Quantitative High-Throughput drug screen in 47 multiple myeloma cell lines against the NCATS MIPE library collection: KMS12BM_JCRB cell viability assay (AID 1918971); also: nearly all actives have a fitted effect of over 35% in size
Details: KMS12BM myeloma viability, CellTiter-Glo ATP, 48 h; series mostly up to 45.8 µM
In short: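 Myeloma cells (500 per well) were exposed to MIPE 4.0 compounds by pin transfer and incubated 48 hours at 37C, 5% CO2. Viability was read as ATP by CellTiter-Glo luminescence, normalised to DMSO (100%) and media-only (0%) wells.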
For `COC(=O)Nc1nc2ccc(C(=O)c3ccccc3)cc2[nH]1`, the Potency was 1.48 µM (active). For `COc1cc2c(Nc3ccc(Br)cc3F)ncnc2cc1OCC1CCN(C)CC1`, the Potency was 18.7 µM (active). In the case of `CC(C(=O)O)c1ccc2c(c1)CC(=O)c1ccccc1S2` (stereo unspecified), the Potency is reported as “inactive”. With `CCN(CC)CCn1c(=O)c(Cc2ccc(OC)cc2)nc2ccccc21` the Potency was “inactive”. For `CNC1CCCN(c2c(F)cc3c(=O)c(C(=O)O)cn(C4CC4)c3c2OC)C1` (stereo unspecified), the Potency was “inactive”. For `NC(N)=NC(N)=NCCc1ccccc1`, the Potency was 10.5 µM (active). For `CN1CCCC(n2nc(Cc3ccc(Cl)cc3)c3ccccc3c2=O)CC1` (stereo unspecified), the Potency was 4.18 µM (active). With `CNS(=O)(=O)Cc1ccc2[nH]cc(CCN(C)C)c2c1` the Potency was “inactive”. With `CNS(=O)(=O)CCc1ccc2[nH]cc(C3CCN(C)CC3)c2c1` the Potency was 2.64 µM (active). In the case of `Cc1cccc(N(C)C(=S)Oc2ccc3ccccc3c2)c1`, the Potency is reported as “inactive”. In the case of `CS(=O)(=O)c1ccc([C@@H](O)[C@@H](CO)NC(=O)C(Cl)Cl)cc1`, the Potency is reported as “inactive”. In the case of `CC[C@H](NC(C)C)[C@H](O)c1ccc(O)c2[nH]c(=O)ccc12`, the Potency is reported as 0.0235 µM (active). For `COc1cc(NS(=O)(=O)c2ccc(N)cc2)nc(OC)n1`, the Potency was “inactive”. In the case of `CCCCCCNC(=O)n1cc(F)c(=O)[nH]c1=O`, the Potency is reported as 4.69 µM (active). With `Cc1nnc(C(=O)NC(C)(C)c2nc(C(=O)NCc3ccc(F)cc3)c(O)c(=O)n2C)o1` the Potency was “inactive”. With `COc1cccc(N(C)C(=S)Oc2ccc3c(c2)CCCC3)n1` the Potency was “inactive”. In the case of `COc1ccc(-c2ccc3cc(C(=O)O)ccc3c2)cc1C12CC3CC(CC(C3)C1)C2`, the Potency is reported as 2.35 µM (active). With `C[C@]12C=CC(=O)C=C1CC[C@@H]1[C@@H]2C(=O)C[C@@]2(C)[C@H]1CC[C@]2(O)C(=O)CO` the Potency was “inactive”.

Assay: Quantitative High-Throughput drug screen in 47 multiple myeloma cell lines against the NCATS MIPE library collection: KMS12PE_JCRB cell viability assay (AID 1918972); also: nearly all actives have a fitted effect of over 30% in size
Details: KMS12PE myeloma viability, CellTiter-Glo ATP, 48 h; series mostly up to 45.8 µM
In short: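 Inhibition of cell viability is measured here. Each line was plated at 500 cells per well, treated with MIPE 4.0 drugs, kept 48 hours at 37C, then assayed for ATP content by CellTiter-Glo luminescence.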
With `CCOC(=O)c1ccc(C#Cc2ccc3c(c2)C(C)(C)CCS3)nc1` the Potency was 11.8 µM (active). In the case of `Cc1nnc(NS(=O)(=O)c2ccc(N)cc2)s1`, the Potency is reported as 1.32 µM (active). In the case of `CNS(=O)(=O)Cc1ccc2[nH]cc(CCN(C)C)c2c1`, the Potency is reported as “inactive”. With `NC(=O)c1cccnc1` the Potency was “inactive”. For `N[C@@H](Cc1ccc(O)c(O)c1)C(=O)O`, the Potency was “inactive”. With `CNC(=O)c1cc(Oc2ccc(NC(=O)Nc3ccc(Cl)c(C(F)(F)F)c3)cc2)ccn1` the Potency was 3.72 µM (active). With `Nc1ccc(S(=O)(=O)Nc2ccccn2)cc1` the Potency was “inactive”. For `CC[C@H](NC(C)C)[C@H](O)c1ccc(O)c2[nH]c(=O)ccc12`, the Potency was “inactive”. For `CN1CCN(c2c(F)cc3c(=O)c(C(=O)O)cn4c3c2OCN4C)CC1`, the Potency was “inactive”. In the case of `Cc1ncc([N+](=O)[O-])n1CCO`, the Potency is reported as “inactive”. With `NC(=O)c1cccc(N)c1` the Potency was “inactive”. For `Cc1noc(NS(=O)(=O)c2ccc(N)cc2)c1C`, the Potency was “inactive”. For `OC(Cn1cncn1)(Cn1cncn1)c1ccc(F)cc1F`, the Potency was “inactive”. With `COc1ccc(-c2ccc3cc(C(=O)O)ccc3c2)cc1C12CC3CC(CC(C3)C1)C2` the Potency was “inactive”. With `NC(=O)N1c2ccccc2CC(=O)c2ccccc21` the Potency was “inactive”. With `C[C@]12C=CC(=O)C=C1CC[C@@H]1[C@@H]2C(=O)C[C@@]2(C)[C@H]1CC[C@]2(O)C(=O)CO` the Potency was “inactive”.
